Compound activity deposited in PubChem BioAssay by Buhrlage Lab, Dana-Farber Cancer Institute and Novartis Institutes for BioMedical Research (Cambridge, Mass).
The list is not random: actives were taken first. Their share in the collection is about 12%.
USP17 block – human USP17-like deubiquitinase inhibition | A8MUK1 | purified USP17, Ub-rhodamine cleavage fluorescence, 3 h | inhibition, % at 50 µM | 6.5% of 47,000 active
OTUD3 inh – human OTUD3 deubiquitinase inhibition. Q5T2D3. AID 1645858. 0.7% of 47,000 active. purified OTUD3, Ub-rhodamine fluorescence, 2 h. inhibition, % at 25 µM
USP28 block – human USP28 deubiquitinase inhibition; purified USP28, Ub-rhodamine cleavage fluorescence, 30 min; inhibition, % at 25 µM; 3% of 47,000 active
USP30 inh – blocks human USP30 ubiquitin-rhodamine cleavage; Q70CQ3; purified USP30, Ub-rhodamine cleavage fluorescence; inhibition, % at 25 µM; 5.3% of 47,000 active; AID 1645860
Each line names hits and unclear results; the compound was inactive in the other large screens. Rule as the data show it: active = inhibition above about 30%; inactive = the rest.

O=C(COc1nncc2ccccc12)Nc1cc(C(F)(F)F)ccc1N1CCOCC1	none
Cc1noc(NS(=O)(=O)c2ccc(NC(=O)CSc3ccc4ccccc4c3)cc2)c1C	USP17 block 52, USP28 block 36
Cn1cc(CCNS(=O)(=O)c2ccc(F)c(F)c2)c2cccnc21	none
Cc1sc(-c2cccnc2)nc1OC(=O)c1ccc(Cl)c(Cl)c1	USP17 block 38, USP30 inh 62
CC1(C(=O)NCc2ccccc2)CCC(=O)N1CCc1ccccc1Cl (stereo unspecified)	none
CSc1ncccc1C(=O)OCc1ccc(Cl)c(Cl)c1	USP17 block 45, USP28 block 44
Cc1c(Cl)cccc1NC(=O)Cn1c(=O)c2ccccc2n2nncc12	USP17 block 50
Cc1noc(CN2CCC(C3CCCCCN3C(=O)C3CC3)CC2)n1 (stereo unspecified)	none
Cn1c(N)c(C(=O)COc2ccc([N+](=O)[O-])cc2Cl)c(=O)n(C)c1=O	none
COc1ccc2[nH]c3c(=O)n(CCN4CCNCC4)cnc3c2c1	none
Clc1ccc(Cn2c(NCc3ccccc3Cl)nc3ccccc32)cc1	USP30 inh 34
COc1ccccc1CNC(=O)c1oc(=O)c2ccccc2c1-c1ccc(C)cc1	USP30 inh 40
Cc1ccc2c(c1)c(=O)c(C(=O)c1ccc(F)cc1)cn2CC(=O)Nc1ccc2c(c1)OCCO2	USP17 block 69.9
Cc1cc(NCC(=O)Nc2ccc(Cl)cc2)n2nc(-c3cccnc3)nc2n1	USP30 inh 38
CSc1cccc(N2C(=O)CCC2(C)C(=O)NC2CCCC2)c1 (stereo unspecified)	none
CC(C)c1nc2sc3c(SCC(=O)N4CCOCC4)ncnc3c2c2c1CCC2	USP28 block 35
CC(=O)NC(Cc1cccc(F)c1)C(=O)NC1CCN(C(=O)c2cnccn2)CC1 (stereo unspecified)	none
CC(=O)Nc1ccc(-n2cnc(C(=O)NCc3ccc(F)cc3)c2)nc1	none
Cc1ccc(-c2cc(C#N)c(=O)n(Cc3ccccc3)c2)cc1	none
Cc1ccc(N2CC(C(=O)NCc3nnnn3-c3ccccc3)CC2=O)cc1C (stereo unspecified)	none
CCCc1ccc(S(=O)(=O)Nc2ccccc2F)cc1	USP30 inh 32
Cc1ccc(S(=O)(=O)c2nnn3c2nc(N2CCN(c4cc(C)ccc4C)CC2)c2ccccc23)cc1	USP30 inh 30
Cc1cc(C(=O)N2CCCCC2)c2c(=O)n(Cc3ccc4nonc4c3)c(=O)n(C)c2n1	USP17 block 34
NCCCC(N)CC(=O)NCCCC(N)CC(=O)NCCCC(N)CC(=O)NCCCC(N)CC(=O)NCCCC(N)CC(=O)NCCCC(N)CC(=O)NC1C(NC2=N[C@@H]3C(=O)NC[C@@H](O)[C@H]3N2)OC(CO)C(OC(N)=O)C1O (stereo partly specified)	USP30 inh 32
COc1cc(OC)c2c(=O)cc(-c3ccccc3)oc2c1	none
COc1ccc(-c2cc3nc([C@H](C)NC(=O)Cc4cc(F)ccc4F)nn3cn2)cc1	USP17 block 40, USP30 inh 37
O=C(Cc1ccc(F)cc1)Nc1ccc(N2CCOCC2)cc1	none
Cc1ccc(OCCn2c(=N)n(C(C)C)c3ccccc32)cc1	USP28 block 78
CCOc1cccc(-c2noc(-c3nn(-c4ccccc4)ccc3=O)n2)c1	USP17 block 52, OTUD3 inh 40, USP28 block 70, USP30 inh 93
Cc1nnc(Nc2ccc(C(=O)Nc3c(Cl)cccc3Cl)cc2)c2ccccc12	none
COc1ccc2c(c1)c(=O)c(C(=O)c1ccc(Cl)cc1)cn2CC(=O)Nc1ccc(Cl)cc1	none
O=C(c1ccnnc1)N1CCCC1c1ncc(Cc2ccccc2Cl)o1 (stereo unspecified)	none
COc1ccc(-c2c(C(=O)O)sc3c2NC(=O)CC3c2cc(F)ccc2F)cc1 (stereo unspecified)	USP30 inh 35
Cn1c(N)c(C(=O)CSc2nnc(Cn3cnc4ccccc43)n2-c2ccccc2Cl)c(=O)n(C)c1=O	USP30 inh 39
CC(C)Cc1nc2sc3c(SCC(N)=O)ncnc3c2c2c1CCC2	none (no result: USP28 block, USP30 inh)
Cc1cc(=O)sc2c1c(C)nn2-c1ccccc1	USP17 block 31, USP28 block 30
O=C(Nc1cc(S(=O)(=O)N2CCOCC2)ccc1Cl)c1cc2c(s1)CCCC2	none
Cc1ccc(-n2cc(C(=O)NCCCc3ccccc3)nn2)cc1	USP30 inh 49
